Compound activity: PubChem, several laboratories
Only some compounds are listed: those with a hit (about 2.6% of all), similar ones and a draw of the others.
NOD2 RIPK2 PPI: NOD2-RIPK2 protein interaction inhibition; CHO BLA complementation NOD2-RIPK2, CCF4 ratio; inhibition, % at 4.98 µM; 360,000 tested, 0.38% active; AID 624267; in the data active = inhibition above about 21%;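 also: 0% = vehicle only and 100% = reference blocker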
Exocytosis inh: blocks lytic granule exocytosis; 360,000 tested, 0.66% active; AID 651702; inhibition, % at 10 µM; TALL-104 LAMP-1 surface exposure, flow cytometry; cells stimulated with thapsigargin and PMA;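 active = inhibition above about 55%, limit read from the data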
ABHD5-PLIN5 inh: ABHD5-PLIN5 protein interaction inhibition; Q00G26+Q8WTS1; Split G. princeps luciferase complementation, luminescence, 4 h; inhibition, % at 4 µM; 360,000 tested, 0.78% active; AID 602281;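 active = inhibition above the mean inhibition across every tested compound plus 3 SD, cut at about 22% in these data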;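 also: 0% = DMSO only wells and the 100% control is not disclosed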
TLR4 MyD88 comp: inhibitors of human TLR4-MyD88 binding. O00206+Q99836. HeLa CL3-4 TLR4/MyD88 BLA complementation, FRET ratio. inhibition, % at 8.4 µM. 200,000 tested, 0.18% active. AID 861; in the data active = inhibition above about 25%;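 also: 0% = vehicle and 100% = reference inhibitor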
TLR9-MyD88 inh: TLR9-MyD88 interaction inhibition; Q9NR96+Q99836; CHO BLA complementation TLR9-MyD88, CCF4 FRET ratio; inhibition, % at 4.98 µM; 340,000 tested, 0.21% active; AID 504734;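 active = inhibition above the mean over all tested compounds plus 3 SD, cut at about 21% in these data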;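 also: 0% = DMSO only wells and 100% = clavulanate BLA inhibitor control wells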
PRMT1 inh: blocks human protein arginine methyltransferase 1; recombinant PRMT1, activity-based probe fluorescence polarization; inhibition, % at 2.79 µM; Q99873; 370,000 tested, 1.3% active; AID 652257;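 active = inhibition above about 21% made by adding two undisclosed values, limit read from the data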
ABHD5 PLIN5 conf: confirmation of human ABHD5-PLIN5 interaction inhibitors. shares compounds with ABHD5-PLIN5 inh. biochemical ABHD5-PLIN5 interaction, luminescence. 2,200 tested, 67% active. inhibition, % at 4 µM; in the data active = inhibition above about 23%;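 also: 0% = DMSO vehicle wells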
HNF4 split-luc: HNF4 split-luciferase signal hit, counter-screen | 2,200 tested, 77% active | shares compounds with ABHD5-PLIN5 inh | inhibition, % at 4 µM | HNF4 dimerization, luminescence, biochemical | AID 651674;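 active = mean inhibition across replicate wells exceeding the computed hit threshold, cut at about 13% in these data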;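 also: light from luciferase halves that rejoin when HNF4 fusion proteins dimerize; 0% = DMSO only wells and the 100% control is not given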
Numbers without * were called inactive; . = no result shown.

SMILES	NOD2 RIPK2 PPI	Exocytosis inh	ABHD5-PLIN5 inh	TLR4 MyD88 comp	TLR9-MyD88 inh	PRMT1 inh	ABHD5 PLIN5 conf	HNF4 split-luc
CC1CC2C(C(O)CC3(C)C(O)CCC23)C2(C)CCC(=O)C=C12 (stereo unspecified)	-7	4	-5	.	12	3	.	.
O=C(O)CCn1cc(C=C2C(=O)NC(=O)NC2=O)c(-c2ccc(Br)cc2)n1	-3	-3	25*	-1	-23	7	69*	71*
CN1OC[C@@H]2CN[C@H](c3ccc(Br)cc3)C[C@@H]21	-1	1	-8	.	-3	1	.	.
Cn1cc(C(=O)N2CCCCC2)c2ccccc21	-6	0	2	-9	-7	3	.	.
CCOC(=O)CNC(=O)CSP(=S)(OCC)OCC	-9	5	15	-12	0	-1	.	.
CCc1ccc(N2C(=O)CC(=O)NC2=O)cc1	4	-13	24*	.	-1	4	8	16*
Cc1ccc(-n2c(CNCc3ccc(F)cc3)nc3ccccc3c2=O)cc1	3	-4	-3	.	-2	-4	.	.
Cc1cccc(NP2(=O)NCCCN2)c1	-7	-11	-6	.	-8	2	.	.
C=CCNC(=S)/N=C/c1c(O)[nH]c(=O)[nH]c1=O	-5	-3	28*	4	5	15	1	6
O=[N+]([O-])c1ccc(N2CCOCC2)c2cccnc12	-3	-1	3	1	6	-2	.	.
O=C(O)CCn1cc(C=C2C(=O)NC(=S)NC2=O)c(-c2cccc(Cl)c2)n1	-13	0	7	7	-8	12	.	.
CC(Cc1ccccc1)NC(=O)/C=C/C(=O)O (stereo unspecified)	-12	-1	-6	-6	3	2	.	.
CNS(=O)(=O)c1ccc(-c2ccc(C=C3C(=O)NC(=O)NC3=O)o2)cc1	3	9	25*	.	-7	4	94*	99*
CCOC(=O)C1=C(C)N(C)C2(C)CC1c1ccccc1O2 (stereo unspecified)	-8	0	9	-6	11	-3	.	.
Cc1nc2ccc(Cl)cc2c(-c2ccccc2)c1C(=O)O	-3	12	6	12	9	-4	.	.
CCOC(=O)[C@]12Cc3cc4ccccc4cc3[C@H]1N(Cc1ccccc1)C(=O)c1cc(OC)ccc12	0	5	23*	.	.	-6	11	16*
Cc1ccc(N2C(=O)NC(=O)/C(=C\c3cn(CC(=O)O)c4ccccc34)C2=O)cc1	-4	-2	27*	.	-6	0	25*	19*
C=C1C(=O)OC2CC3(C)OC3CCC(C)=CC(OC(C)=O)C12 (stereo unspecified)	16	38	33*	.	-15	4	45*	70*
CC(C)(C)n1cc(C(=O)c2ccc3ccccc3c2O)cn1	-5	1	4	-7	16	2	.	.
NCc1cc(=O)[nH]o1	1	-2	-2	.	-8	-3	.	.
COc1ccccc1CN1CCN(Cc2ccc(Cl)cc2)CC1	-17	-1	7	6	4	-2	.	.
CCOC(=O)N(c1ccccc1)P1(=S)OCCO1	-11	-1	-18	-1	0	14	.	.
C=C1C(=O)O[C@@H]2C[C@@H](C)[C@H]3C=CC(=O)[C@]3(O)C[C@@H]12	7	13	33*	.	7	3	47*	24*
COc1ccc(-n2c(O)c(/C=C3\C=Nc4ccc(Br)cc43)c(=O)[nH]c2=O)cc1	-4	-17	36*	.	-7	5	36*	29*
Clc1ccc2c(c1)C(c1ccccc1Cl)=NCc1nnc(N3CCN(CCSc4ccccc4)CC3)n1-2	3	20	26*	12	-1	0	21	9
SMILES	NOD2 RIPK2 PPI	Exocytosis inh	ABHD5-PLIN5 inh	TLR4 MyD88 comp	TLR9-MyD88 inh	PRMT1 inh	ABHD5 PLIN5 conf	HNF4 split-luc
CCOC(=O)[C@]12Cc3cc(Cl)ccc3[C@H]1N(C)C(=O)c1ccccc12	-14	-3	-4	.	.	-4	.	.
NS(=O)(=O)c1ccc(-c2ccc(C=C3C(=O)NC(=O)NC3=O)o2)cc1	9	-6	25*	.	7	19	91*	95*
CC(=O)NN1C(=O)c2ccccc2NC1c1cccnc1 (stereo unspecified)	3	2	-2	-11	5	-2	.	.
Cc1ccc(S(=O)(=O)Oc2ccccc2C=C2C(=O)NC(=O)NC2=O)cc1	3	10	21	.	2	12	.	.
O=c1[nH]c(O)c(/C=C2\C=NN=C2c2ccccc2)c(=O)[nH]1	9	-4	30*	10	-2	4	62*	63*
CCNC(=S)N(C)CCc1cc2c(c(OC)c1C=C1C(=O)N(C)C(=O)N(C)C1=O)OCO2	-13	5	29*	.	.	15	10	18*
COC(=O)C1=C(c2ccccc2OCc2ccccc2)C[C@@H]2CC[C@H]1N2C(=O)NCc1ccc(Br)cc1	10	11	2	.	-12	0	.	.
O=C(CF)N(O)c1ccc(C=Cc2ccccc2)cc1	3	-1	37*	.	15	6	46*	-4
Cc1cc(NC(=O)C(Cl)(Cl)Cl)no1	-6	0	6	.	1	-4	.	.
COC(=O)C1=C(c2cc3ccccc3o2)C[C@@H]2CC[C@H]1N2C(=O)NCc1cccc2ccccc12	0	-2	7	.	-6	5	.	.
CC(=NCc1ccc2c(c1)OCO2)c1c(O)n(-c2ccc(C)cc2)c(=O)[nH]c1=O	-4	2	99*	.	5	1	-2	-2
O=C(O)Cn1cc(/C=C2\C(=O)NC(=O)N(c3ccc(Br)cc3)C2=O)c2ccccc21	4	11	22	.	-1	6	.	.
CNC(=S)N(C)CCc1cc2c(c(OC)c1/C=C1/C(=O)NC(=O)N(C)C1=O)OCO2	-1	-10	35*	.	-3	21	9	18*
COc1cccc(N2C(=O)CC(=O)NC2=O)c1	8	-1	27*	4	-1	-1	8	32*
CCOC(=O)[C@]12Cc3cc(OC)ccc3[C@H]1N(C(C)C)C(=O)c1cc(OC)ccc12	-5	36	19	.	.	-4	.	.
CCN1C(=O)NC(=O)/C(=C\c2cn(CC(=O)N3CCCC3)c3ccccc23)C1=O	1	-4	25*	.	-6	10	24*	26*
